# Source: PubChem
# USP28 block – inhibitors of human USP28 deubiquitinase. Ubiquitin carboxyl-terminal hydrolase 28 (Homo sapiens), Q96RU2. purified USP28, Ub-rhodamine cleavage fluorescence, 30 min. inhibition, % at 25 µM. 47,000 tested, 3% active
# USP17 block – inhibitors of human USP17 deubiquitinase | purified USP17, Ub-rhodamine cleavage fluorescence, 3 h | inhibition, % at 50 µM | AID 1645855, 2021 | 47,000 tested, 6.5% active | Ubiquitin carboxyl-terminal hydrolase 17-like protein 5 (Homo sapiens), A8MUK1
# Target sequence (A8MUK1 whole entry, looked up): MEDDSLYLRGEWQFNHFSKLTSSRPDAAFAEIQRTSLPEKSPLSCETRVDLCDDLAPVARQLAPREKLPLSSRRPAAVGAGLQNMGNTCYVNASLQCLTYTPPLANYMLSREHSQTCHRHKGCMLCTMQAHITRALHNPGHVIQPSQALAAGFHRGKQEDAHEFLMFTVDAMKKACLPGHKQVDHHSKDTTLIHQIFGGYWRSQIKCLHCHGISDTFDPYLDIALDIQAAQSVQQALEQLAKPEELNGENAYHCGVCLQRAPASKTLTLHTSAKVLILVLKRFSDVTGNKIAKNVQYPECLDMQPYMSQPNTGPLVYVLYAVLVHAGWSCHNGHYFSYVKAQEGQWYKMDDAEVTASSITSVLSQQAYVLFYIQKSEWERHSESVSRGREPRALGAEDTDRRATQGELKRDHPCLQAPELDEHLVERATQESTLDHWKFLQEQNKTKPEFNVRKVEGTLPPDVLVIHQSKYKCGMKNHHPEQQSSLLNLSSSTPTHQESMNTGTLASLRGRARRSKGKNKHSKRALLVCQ
# USP30 inh – inhibitors of human USP30 deubiquitinase | purified USP30, Ub-rhodamine cleavage fluorescence | inhibition, % at 25 µM | Ubiquitin carboxyl-terminal hydrolase 30 (Homo sapiens), Q70CQ3 | 47,000 tested, 5.3% active
# USP8 inh – inhibitors of human USP8 deubiquitinase. purified USP8, Ub-rhodamine cleavage fluorescence, 30 min. inhibition, % at 20 µM. 47,000 tested, 4.2% active. AID 1645853, 2021
# Hits are given with their value; - = inactive; . = no result shown. Sampled rows, rich in hits. Any-hit rate of the full collection: about 13%. Rule as the data show it: active = inhibition above about 30%; inactive = the rest.
SMILES,USP28 block,USP17 block,USP30 inh,USP8 inh
Cc1ccc(C(=O)C2CC(=O)Nc3c2c(C)nn3-c2cccc(C)c2C)s1 (stereo unspecified),-,-,-,-
COc1ccc(-c2nnn(CC(=O)Nc3ccccc3)n2)cc1,39,49,46,-
Cc1ccc(Cn2nnc3c(=O)[nH]c(C4CCN(C(=O)C5CCC5)CC4)nc32)cc1,-,-,-,-
Cc1ccc(-c2noc(Cc3nnc(-c4ccccc4)o3)n2)cc1,-,-,-,-
Cc1ccccc1C(=O)OCCN1C(=O)c2cccc3c(N4CCOCC4)ccc(c23)C1=O,-,-,-,-
Cc1cc(C)n2nc(SCC(=O)NCc3ccc4c(c3)OCO4)nc2n1,-,-,-,-
O=c1c2[nH]c3ccc(Cl)cc3c2ncn1CCc1ccccc1,-,-,-,-
C[C@H](NC(=O)N1CCn2c1nc1ccccc12)C(=O)NCc1ccc(F)cc1,-,34,41,-
CCCn1c(=O)c2nscc2n(CC(=O)Nc2ccc(F)c(F)c2)c1=O,-,-,-,-
CC(=O)Nc1ccc(CN2CCN(c3cnn4c(C5CC5)nnc4c3)CC2)cc1,-,-,33,-
COc1cccc(NC(=O)c2oc3ccccc3c2NC(=O)COc2cccc(OC)c2)c1,-,-,-,-
CC(C)(C)c1nn(-c2ccc(Cl)cc2)c2[nH]c(=O)c(CNCCc3ccccc3)cc12,-,-,-,-
Cc1cc(C)nc(Nc2cccc(C3CCCN(C(=O)c4cnccn4)C3)n2)n1 (stereo unspecified),-,-,-,-
COc1ccc(CC(=O)N2CCC(Nc3cccnc3)C2)cc1 (stereo unspecified),-,42,-,-
COc1ccc(C(=O)NC(Cc2ccccc2)c2nc3ccccc3[nH]2)c(OC)c1 (stereo unspecified),-,71,-,95
Cc1nc2ccccc2nc1SCC(=O)Nc1ccc2c(c1)OCO2,-,47,66,-
O=C(Cc1nnc(NC(=O)Nc2cc(F)ccc2F)s1)NCc1ccccc1,-,-,-,-
O=C1COc2ccc(NC(=O)c3cnn(Cc4ccccc4)c3)cc2N1,-,63.2,-,-
COc1ccc(NC(=O)CSc2nnc(Cc3cccc4ccccc34)n2C)cc1,59.9,-,-,-
O=C(Nc1ccccc1)Nc1nccn(-c2ccc3c(c2)CCC3)c1=O,-,30,39,-
Cc1cc(=O)c2c(O)oc(O)c3c(O)cc(=O)c1c32,-,68,-,31
C/C=C/C1=CC(=O)[C@H](O)[C@H]1O,-,-,-,-
COc1ccc(C2C3=C(CC(c4ccco4)CC3=O)Nc3ccccc3N2C(C)=O)cc1 (stereo unspecified),-,38,-,56
O=C(NCc1ccccc1)c1cc(S(=O)(=O)N2CCCCC2)ccc1N1CCOCC1,-,-,-,-
CN(c1ccccc1)S(=O)(=O)c1cccc(NC(=O)COc2cccc(-n3cnnn3)c2)c1,-,-,-,-
SMILES,USP28 block,USP17 block,USP30 inh,USP8 inh
COc1ccc(CN2CCC3(CC2)OCCc2cnc(C)nc23)c(OC)c1,-,-,32,-
O=C(COC(=O)C1(c2ccc(Cl)cc2)CCCC1)c1ccc2c(c1)OCCO2,-,-,-,-
O=c1[nH]c(-c2ccccn2)nc2c1CCN(Cc1cnn(-c3ccccc3)c1)C2,-,55,-,-
O=c1[nH]c(=O)n(Cc2ccccc2)c2c1CN(CCc1ccccc1)CN2,-,35,36,-
O=C(NCC(=O)N1CCCc2ccccc21)c1ccc2cc[nH]c2c1,.,-,.,-
COc1ccc(CC(=O)Nc2cc(F)c3nc(N4CCOCC4)ccc3c2)cc1,-,-,-,49
O=C(NCc1ccc(Cl)cc1)[C@@H]1Cc2nc[nH]c2CN1Cc1ccc(Cl)cc1,-,-,-,50.3
COc1cccc(N2CC(C)Cn3c2nc2c3c(=O)n(CC(=O)OCc3ccccc3)c(=O)n2C)c1 (stereo unspecified),-,-,39,-
CC1CN(C(=O)c2cccn(Cc3c(Cl)cccc3Cl)c2=O)CC(C)O1 (stereo unspecified),-,-,-,-
CCC(=O)Nc1cccnc1-c1ccc(C(=O)Nc2ccc3c(c2)OCO3)cc1,40.0,.,-,74.9
COC(=O)c1ccc(N2CCN(C(=O)Nc3ccc4c(c3)NC(=O)CO4)CC2)c([N+](=O)[O-])c1,-,-,-,-
CNC(=O)N1CCc2[nH]nc(-c3ccc(C)cc3)c2C1,-,-,-,-
COc1cccc2[nH]c(C(=O)N3CCC(n4c(C)nc5cccnc54)CC3)cc12,-,-,-,-
